Data published in ChEMBL document CHEMBL3988442, “University of Dundee, Small-Polar-MMV Screening Library” (2021).
Screen size: about 38,000 compounds; about 1,200 (3.2%) showed an effect of 50% or more. The median lay at about -58%. The entries come from a sample that favours strong results as a whole.

system: Plasmodium falciparum; assay: Calibr Malaria Delayed Death Assay SOP; type: functional, organism-based; parameters: scale not given: in the data most compounds retested in dose-response had high values; conditions: concentration 4.99e-06 (unit not given; other assays of the set use mol/L)

Going from `Cc1cc(C)c(CNC(=O)NCC2Cc3ccccc3O2)c(=O)[nH]1` (stereo not given) to `Cc1ccc(C(O)CNC(=O)NCc2c(C)cc(C)[nH]c2=O)cc1` (stereo not given), the “Percent Effect” value rises from -144.1% to -76.06%.

Going from `CN1CCC(c2cccc(Cc3ccccc3)n2)CC1` to `CN1CCC(c2cccc(Cc3ccc(C(F)(F)F)cc3)n2)CC1`, the “Percent Effect” value rises from -0.8146% to 50.24%.

First: Fc1ccc(Cc2cccc(C3CCN(C4CCOCC4)CC3)n2)cc1
Second: Cc1cccc(OC2CCN(S(=O)(=O)Cc3cccc(F)c3)CC2)n1
The “Percent Effect” value of the first is higher: 38.56% for the first, -131.9% for the second.

Going from `COC1CCN(C(=O)C2CCCC2)CC(=O)N(C)c2ccccc21` (stereo not given) to `Cc1nc(-c2cccnc2)ncc1C(=O)N1CCCC(N(C)C)CC1` (stereo not given), the “Percent Effect” value rises from -134% to -60.09%.

Going from `CC1CN(C(=O)Nc2cc(C(F)(F)F)c[nH]c2=O)CC(C)(C)O1` (stereo not given) to `Cc1cccc(CN2CC[C@@H]3[C@@H]2CCN3C(=O)c2cc(C)oc2C)n1.O=C(O)C(F)(F)F`, the “Percent Effect” value falls from -36.51% to -98.87%.

First: Cc1ccsc1C(O)CNC(=O)Cc1ccc(S(=O)(=O)C(C)C)cc1 (stereo not given)
Second: CCc1ccc(C(=O)N2CC(C(=O)NC(C)C)C3(CCOCC3)C2)cc1 (stereo not given)
The “Percent Effect” value of the first is higher: 0.3509% for the first, -34.39% for the second.

First: COc1cc(-c2cccc3c2OC(CN)C3)cc(OC)c1OC (stereo not given)
Second: COc1c(F)cc(-c2cccc3c2OC(CN)C3)cc1F (stereo not given)
The “Percent Effect” value of the first is higher: 46.68% for the first, 35.23% for the second.

Going from `COc1ccc(-c2cccc3c2OC(CN)C3)cc1F` (stereo not given) to `COc1cc(-c2cccc3c2OC(CN)C3)ccc1O` (stereo not given), the “Percent Effect” value falls from 62.39% to 37.76%.

Compared with `NCC1Cc2cccc(-c3ccc(O)c(F)c3)c2O1` (stereo not given), `Cn1nc2c(cc1=O)CN(Cc1nc(N)c3ccccc3n1)CC2` is lower in “Percent Effect” value: 82.73% for the first, -169.7% for the second.

First: CS(=O)(=O)C1CCN(S(=O)(=O)Cc2cccc(F)c2)CC1
Second: CN(C)CC1CSCCCN1S(=O)(=O)Cc1cccc(F)c1 (stereo not given)
The “Percent Effect” value of the first is lower: -94.28% for the first, 58.19% for the second.

First: CN(C)CC1CSCCCN1S(=O)(=O)Cc1ccc(C(F)(F)F)cc1 (stereo not given)
Second: CN(C)CC1CSCCCN1S(=O)(=O)c1ccc(C(F)(F)F)cc1 (stereo not given)
The “Percent Effect” value of the first is lower: 9.215% for the first, 60.28% for the second.

Compared with `CN(C)CC1CSCCCN1C(=O)c1ccc(C(C)(C)C)cc1` (stereo not given), `Cc1cccc(C2CCCN(C(=O)c3ccncc3)C2)n1` (stereo not given) is lower in “Percent Effect” value: 0.9343% for the first, -31.2% for the second.

Compared with `OCCN1CCc2[nH]nc(C(c3ccccc3)c3ccccc3)c2C1`, `OCCCN1CCc2[nH]nc(C(c3ccccc3)c3ccccc3)c2C1` is higher in “Percent Effect” value: 59.95% for the first, 71.73% for the second.

Compared with `[O-][S+](CCN1CCc2[nH]nc(C(F)(F)F)c2C1)c1ccccc1` (stereo not given), `O=C(CCN1CCc2[nH]nc(C(F)(F)F)c2C1)Nc1ccccc1` is higher in “Percent Effect” value: -19.45% for the first, -17.85% for the second.

Going from `CC(O)CN1CCc2[nH]nc(C(c3ccccc3)c3ccccc3)c2C1` (stereo not given) to `FC(F)(F)c1n[nH]c2c1CN(CCc1ccccn1)CC2`, the “Percent Effect” value falls from 40.85% to -42.86%.
